Test results published in PubChem BioAssay (NCI).
This is part of a sample that, as a whole, favours compounds with a hit. Of some 83,000 tested, about 20% had one in any assay.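 Each cell line was grown in a 96-well plate and treated with one concentration of compound for 48 hours. Values below 10 were considered active.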 Active and inactive are the calls of the source.

Tests used:
Test in all cases: NCI-60 one-dose screen, 48 h (100 = growth as untreated, 0 = no growth, -100 = all killed)
Conditions in all cases: 10 µM unless noted
T-47D breast = test system: T-47D breast
BT-549 breast = test system: BT-549 breast
MDA-MB-435 melanoma = test system: MDA-MB-435 melanoma
SW-620 colon = test system: SW-620 colon
MCF7 breast = test system: MCF7 breast
HCT-116 colon = test system: HCT-116 colon
HCC-2998 colon = test system: HCC-2998 colon
KM12 colon = test system: KM12 colon

Measured: growth

O=C(/C=C/c1cccc(F)c1)c1cccc(OCCCCOc2cccc(C(=O)/C=C/c3cccc(F)c3)c2)c1
inactive: T-47D breast 105% | BT-549 breast 124% | MDA-MB-435 melanoma 103% | SW-620 colon 98.1% | MCF7 breast 54.6% | HCT-116 colon 72.8% | HCC-2998 colon 114% | KM12 colon 110%

O=C(Nc1cccc(C(F)(F)F)c1)N1CCN(c2cc(-c3cn(-c4ccccc4)nc3-c3cccc(O)c3)ccn2)CC1
inactive: BT-549 breast 55.4% | MDA-MB-435 melanoma 47.3% | SW-620 colon 52.3% | MCF7 breast 25.3% | HCT-116 colon 27.4% | HCC-2998 colon 86.3% | KM12 colon 32%
active: T-47D breast -5.55%

Cc1ccc(/C=N/Nc2nc(Nc3ccccc3)nc(Nc3ccc(S(N)(=O)=O)cc3)n2)cc1
inactive: T-47D breast 54.5% | BT-549 breast 76.5% | MDA-MB-435 melanoma 69.4% | SW-620 colon 92.3% | MCF7 breast 26.5% | HCT-116 colon 51.3% | HCC-2998 colon 74.1% | KM12 colon 66%

O=C1[C@@H]2Cc3c([nH]c4ccccc34)[C@@H](c3ccc(Cl)cc3)N2C(=O)CN1C1CCN(Cc2ccccc2)CC1
inactive: T-47D breast 81.7% | BT-549 breast 77.6% | MDA-MB-435 melanoma 64.2% | SW-620 colon 65.9% | MCF7 breast 19% | HCC-2998 colon 43.9% | KM12 colon 50.4%
active: HCT-116 colon 9.43%

O=C(NNc1nc2cc(F)cc(F)c2n2cccc12)c1cccnn1
active: T-47D breast 9.21%
inactive: BT-549 breast 31.5% | MDA-MB-435 melanoma 24% | SW-620 colon 22.1% | MCF7 breast 10.4% | HCT-116 colon 22.4% | HCC-2998 colon 65.6% | KM12 colon 24.2%

C#Cc1nc(/C=C/CCCCCCC(=O)NO)cs1
inactive: T-47D breast 51.6% | BT-549 breast 88.9% | MDA-MB-435 melanoma 55.3% | SW-620 colon 29.3% | MCF7 breast 48% | HCT-116 colon 20% | HCC-2998 colon 108% | KM12 colon 74.7%

COc1ccccc1Cn1cc(C#N)c(N)c1C(=O)c1ccc(Br)cc1
inactive: T-47D breast 74.1% | BT-549 breast 103% | MDA-MB-435 melanoma 94.4% | SW-620 colon 100% | MCF7 breast 91.5% | HCT-116 colon 93.9% | HCC-2998 colon 103% | KM12 colon 96.5%

Cc1cc(=O)oc2cc(OCCCOc3ccc(/C=C/C(=O)Nc4ccc(Br)cc4)cc3)ccc12
inactive: T-47D breast 57.7% | BT-549 breast 78.8% | MDA-MB-435 melanoma 97.3% | SW-620 colon 57.2% | MCF7 breast 58.9% | HCT-116 colon 85.4% | HCC-2998 colon 96.6% | KM12 colon 88.6%

COc1ccccc1/C=C/C(=O)c1nnn(-c2ccc(F)cc2)c1C
active: MCF7 breast 7.51%
inactive: T-47D breast 54.9% | BT-549 breast 62% | MDA-MB-435 melanoma 23.4% | SW-620 colon 19.9% | HCT-116 colon 10.7% | HCC-2998 colon 81.3% | KM12 colon 32.6%

CN1CCN(Cc2ccc(NC(=O)c3cncc(C#Cc4cnc5ccc(OC6CCOCC6)nn45)c3)cc2C(F)(F)F)CC1
active: T-47D breast -56.1% | BT-549 breast -82.7% | MDA-MB-435 melanoma -81.6% | SW-620 colon -18.2% | MCF7 breast -67.1% | HCT-116 colon -89.5% | HCC-2998 colon -68.5% | KM12 colon -68.5%

CCCCCCOC(=O)c1cc(-c2ccc(F)cc2)nc2ccccc12
inactive: T-47D breast 88.8% | BT-549 breast 103% | MDA-MB-435 melanoma 99.9% | SW-620 colon 93.5% | MCF7 breast 91.5% | HCT-116 colon 93.3% | HCC-2998 colon 106% | KM12 colon 96.1%

COc1ccc(C(=O)c2c(N)c(C#N)cn2-c2ccc(Cl)cc2Cl)cc1
inactive: T-47D breast 92.9% | BT-549 breast 111% | MDA-MB-435 melanoma 97.4% | SW-620 colon 98.3% | MCF7 breast 99.4% | HCT-116 colon 97.7% | HCC-2998 colon 103% | KM12 colon 102%

CC(C)NC(=O)c1cc(-c2ccc(NC(=O)Nc3ccc(F)c(C(F)(F)F)c3)cc2)nc2cccnc12
inactive: T-47D breast 80.3% | BT-549 breast 100% | MDA-MB-435 melanoma 91.3% | SW-620 colon 106% | MCF7 breast 91.8% | HCT-116 colon 81.9% | HCC-2998 colon 115% | KM12 colon 89.6%

Cc1[nH]c(C(=O)Nc2ccccc2OCc2cccc(C(=O)NC3CCCNC3)c2)c(Cl)c1Cl (stereo not given)
inactive: BT-549 breast 98.8%
active: T-47D breast -9.08% | MDA-MB-435 melanoma -80.2% | SW-620 colon -68.8% | MCF7 breast -77.8% | HCT-116 colon -67% | HCC-2998 colon -90% | KM12 colon -78.4%

CN1CC[C@@H]2[C@@]3(C)CC[C@H](O)C(C)(C)[C@@H]3CC[C@@]2(C)[C@]2(C)CC[C@@]3(CO)CCC(C)(C)C[C@@H]3C12 (stereo not given in full)
inactive: T-47D breast 79.8% | BT-549 breast 96.7% | MDA-MB-435 melanoma 95.7% | SW-620 colon 90.2% | MCF7 breast 77% | HCT-116 colon 77.9% | HCC-2998 colon 27.5% | KM12 colon 96.2%
